ABHD5-PLIN5 inh – ABHD5-PLIN5 interaction inhibitors, primary screen, cell lysate, split luciferase complementation, luminescence. Perilipin-5 (Homo sapiens) + 1-acylglycerol-3-phosphate O-acyltransferase ABHD5 (Homo …. Split G. princeps luciferase complementation, 4 h. inhibition, % at 4 µM. 360,000 compounds, 0.78% hits. AID 602281, 2012;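 active means inhibition above the mean inhibition across every tested compound plus 3 SD, cut at about 22% in these data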;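 further: 0% = DMSO only wells and the 100% control is not disclosed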
HTR2A ag – mouse Htr2a agonists via beta-arrestin recruitment, primary screen, cell-based, luminescence. CHO-K1 mHTR2A beta-arrestin complementation; percent of 30 µM serotonin response. activation, % at 7.6 µM. 360,000 compounds, 0.66% hits. AID 624169, 2012;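 active means activation above a run cutoff, the mean activation of all tested compounds plus 3 SD, cut at about 14% in these data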;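 further: 0% = plate median of compound wells and 100% = 30 µM serotonin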
Target sequence (P35363 whole entry, looked up): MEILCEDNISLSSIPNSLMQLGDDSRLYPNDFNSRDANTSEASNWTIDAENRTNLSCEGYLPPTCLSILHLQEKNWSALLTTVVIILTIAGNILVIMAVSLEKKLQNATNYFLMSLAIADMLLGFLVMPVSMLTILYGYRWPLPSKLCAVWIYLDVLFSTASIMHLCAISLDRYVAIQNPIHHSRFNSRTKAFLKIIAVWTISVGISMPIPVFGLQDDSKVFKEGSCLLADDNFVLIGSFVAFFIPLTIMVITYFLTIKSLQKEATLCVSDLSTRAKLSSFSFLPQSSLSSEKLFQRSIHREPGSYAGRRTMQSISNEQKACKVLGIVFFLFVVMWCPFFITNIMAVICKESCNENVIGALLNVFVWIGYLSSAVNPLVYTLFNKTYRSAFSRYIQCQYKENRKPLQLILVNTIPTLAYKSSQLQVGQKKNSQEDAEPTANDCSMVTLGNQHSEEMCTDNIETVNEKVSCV
TLR4-MyD88 BLA – inhibitors of TLR4-MyD88 association in cells, primary screen, cell-based, HeLa CL3-4, BLA complementation, FRET ratio. Toll-like receptor 4 (Homo sapiens) + Myeloid differentiation primary response protein …. HeLa CL3-4 TLR4/MyD88 BLA complementation. inhibition, % at 8.4 µM. 200,000 compounds, 0.18% hits; in the data active means inhibition above about 25%;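 further: 0% = vehicle and 100% = reference inhibitor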
CRFR2-BP antag – antagonists of CRF-BP/CRF-R2 complex, primary screen, cell-based, HEK293, calcium dye fluorescence, uHTS. CRF-induced calcium fluorescence. inhibition, % at 11.8 µM. 350,000 compounds, 0.59% hits;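 active means inhibition of the ligand-induced calcium signal above about 50% at the single tested concentration, limit read from the data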
NOD2-RIPK2 inh – NOD2-RIPK2 binding disruptors in cells, primary screen, fluorescence, CHO cells, BLA complementation; inhibition, % at 4.98 µM; 360,000 compounds, 0.38% hits; CCF4 ratio; Receptor-interacting serine/threonine-protein kinase 2 (Homo sapiens), O43353; AID 624267, 2012; in the data active means inhibition above about 21%;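 further: 0% = vehicle only and 100% = reference blocker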
TLR9-MyD88 block – inhibitors of TLR9-MyD88 association in cells, primary screen, cell-based, CHO, BLA complementation, fluorescence; Toll-like receptor 9 (Homo sapiens) + Myeloid differentiation primary response protein …; CCF4 FRET ratio; inhibition, % at 4.98 µM; 340,000 compounds, 0.21% hits; AID 504734, 2011;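 active means inhibition above the mean over all tested compounds plus 3 SD, cut at about 21% in these data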;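 further: 0% = DMSO only wells and 100% = clavulanate BLA inhibitor control wells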
OPRM1 ag – OPRM1 agonists via beta-arrestin recruitment, confirmation, counter-screen for mouse HTR2A agonist project, cell-based, luminescence, single concentration. shares compounds with HTR2A ag. U2OS OPRM1 beta-arrestin PathHunter; DMSO 0%, DAMGO 9.3 µM 100%. activation, % at 9.3 µM. 2,300 compounds, 5.3% hits;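 active means mean activation above the mean of DMSO-only wells plus 3 SD, cut at about 0.5% in these data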
m5-HT2A ag conf – mouse HTR2A agonists, beta-arrestin recruitment, confirmation, cell-based, luminescence, CHO-K1 PathHunter, triplicate | shares compounds with HTR2A ag | DMSO 0%, 30 µM serotonin 100% | activation, % at 7.6 µM | 2,300 compounds, 19% hits | AID 624381, 2012;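 active means mean activation across triplicates above the hit threshold derived in the original primary screen, cut at about 15% in these data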
Numbers without * were called inactive; . = not tested or not shown. Compounds with a hit are over-represented: about 2.4% of the library has one in this group of screens.

SMILES | ABHD5-PLIN5 inh | HTR2A ag | TLR4-MyD88 BLA | CRFR2-BP antag | NOD2-RIPK2 inh | TLR9-MyD88 block | OPRM1 ag | m5-HT2A ag conf
Oc1cc2c(cc1CN1CCN(c3ncccn3)CC1)OCO2 | 16 | 17* | . | 2 | 3 | -7 | -1 | 123*
CCn1c(=O)cc(SCC(=O)NCCCN2CCN(c3ccccc3F)CC2)c2ccccc21 | -2 | 28* | 0 | -7 | -2 | 1 | 0 | 78*
Cc1cc(Cl)ccc1OCC(=O)N/N=C/c1ccncc1 | -5 | -10 | . | -10 | 0 | -9 | . | .
Cc1ccc(S(=O)(=O)NC(=O)Nc2cccc(S(=O)(=O)N(C)C)c2)cc1 | 0 | 17* | . | 1 | -4 | 7 | -1 | 0
COc1ccc(C2CC(c3ccccc3)=NN2c2ccc(S(N)(=O)=O)cc2)cc1OC (stereo not given) | 4 | -1 | -17 | -11 | -14 | -9 | . | .
CCOC(=O)c1c(NC(=O)COC(=O)c2ccc([N+](=O)[O-])cc2)sc(C(=O)N(C)C)c1C | 6 | 3 | . | 0 | 0 | 6 | . | .
O=C(NC1CCCCC1)C(c1ccnc2ccccc12)N1CCc2ccccc2C1 (stereo not given) | -1 | 9 | . | . | -6 | . | . | .
O=C(Nc1ccc(Oc2ccccc2)nc1)[C@H]1O[C@@H](n2ccc(=O)[nH]c2=O)[C@H](O)[C@@H]1O | -5 | -2 | . | . | -9 | . | . | .
CCCCSc1nc(SCC(=O)NCc2ccco2)c2c3c(sc2n1)COC(C)(CC)C3 (stereo not given) | 11 | 1 | 4 | -13 | 3 | -4 | . | .
O=C(NC1CCC(O)CC1)c1ccc(NS(=O)(=O)c2cccc([N+](=O)[O-])c2)cc1 (stereo not given) | -1 | 15* | . | 3 | 1 | 17 | 0 | -4
O=C(COc1ccc([N+](=O)[O-])cc1)NNC(=O)Nc1ccc([N+](=O)[O-])cc1 | 6 | -7 | . | 1 | 1 | -1 | . | .
CN(O)/C=C1\C(=O)Nc2ccccc21 | -34 | 0 | -8 | 8 | 9 | -4 | . | .
CCC(=O)N1CCN(c2ccc(Cl)cc2NC(=O)Cc2ccccc2)CC1 | -1 | -1 | 9 | 10 | -6 | -10 | . | .
Cc1cccc(C)c1-n1nnnc1C(C1CC1)N1CCN(C/C=C/c2ccccc2)CC1 (stereo not given) | 0 | 30* | . | . | 6 | . | 0 | 57*
OCCN1CCN(CC(O)COCC2COc3ccccc3O2)CC1 (stereo not given) | -1 | 3 | 6 | -34 | -2 | -3 | . | .
N#Cc1cccc(C(c2nnnn2C2CCCC2)N2CCC(Cc3ccccc3)CC2)c1 (stereo not given) | 3 | 1 | -11 | -8 | -1 | -5 | . | .
N=c1sccn1CC(=O)Nc1cccc2ccccc12 | 4 | 20* | -5 | 13 | -2 | 8 | 0 | 7
COc1coc(/C=C/C(=O)O)cc1=O | 10 | 22* | 8 | 11 | -3 | -1 | 0 | 0
Cc1c(Cc2ccc3c(c2)OCO3)sc(NC(=O)c2ccccc2)c1C(N)=O | -12 | 15* | 0 | 3 | 2 | 7 | 0 | 2
O=c1cc(-c2ccccc2Cl)oc2ccc([N+](=O)[O-])c(O)c12 | -6 | -2 | -12 | -4 | -5 | 9 | . | .
COc1ccccc1N(C)S(=O)(=O)c1ccc(C(=O)Nc2nc(C)c(C(C)=O)s2)cc1 | 7 | 18* | . | -7 | 6 | -3 | 0 | -2
CC1(Oc2cccc(F)c2)CCN(Cc2ccc(-c3ccccn3)cc2)C1 (stereo not given) | 1 | -6 | . | . | -11 | . | . | .
Cc1cccc(NC(=O)CSc2nnc(-c3ccco3)n2CC2CCCO2)n1 (stereo not given) | 1 | 15* | -9 | -5 | -9 | -12 | -1 | -5
COc1ccc(Nc2nc(N3CCN(C)CC3)nc3ccccc23)c(OC)c1 | 11 | 16* | 5 | 22 | 6 | -4 | 0 | 19*
CC(=O)Nc1cc(-c2cccc(C(=O)N(C)C)c2)cn2c(-c3ccc(C(C)=O)cc3)cnc12 | 15 | 10 | . | . | -6 | . | . | .
SMILES | ABHD5-PLIN5 inh | HTR2A ag | TLR4-MyD88 BLA | CRFR2-BP antag | NOD2-RIPK2 inh | TLR9-MyD88 block | OPRM1 ag | m5-HT2A ag conf
Fc1ccccc1CN1CCN(c2ncccn2)CC1 | 7 | 26* | . | 17 | -6 | -6 | 0 | 121*
CSc1ncccc1C(=O)OCC(=O)c1ccccc1 | 3 | -2 | -12 | 33 | -6 | 2 | . | .
CCN(C(=O)C1CCN(S(=O)(=O)c2cccc3nonc23)CC1)c1ccccc1 | 1 | 15* | 4 | 7 | -7 | 7 | -1 | -2
C[C@@H](CO)NC(=O)c1[nH]cnc1C(=O)Nc1ccc(CNC(=O)OC(C)(C)C)cc1 | -10 | 4 | . | 2 | -9 | 1 | . | .
Cc1ccc(N2CC(C(=O)Nc3cc(S(=O)(=O)N4CCCCC4)ccc3C)CC2=O)cc1 (stereo not given) | -11 | 8 | . | 33 | 1 | 3 | . | .
Cc1cc(Cl)c(OCCCNCc2ccccc2)c(Br)c1 | -2 | 20* | 12 | -34 | -3 | 1 | 0 | 10
COc1ccc(C(C(=O)NC2CCCCC2)N(C(=O)Cc2c[nH]c3ccccc23)c2ccccc2C)cc1OC (stereo not given) | -2 | 6 | -3 | 12 | -7 | -9 | . | .
CCCc1cnc(Nc2nc(C(N)Cc3ccc(C(F)(F)F)cc3)cs2)nc1 (stereo not given) | -9 | -2 | . | . | 9 | . | . | .
CCOc1cc(C2C(C(C)=O)=C(C)Nc3ncnn32)ccc1O (stereo not given) | 0 | 15* | . | -3 | -4 | -14 | -1 | -3
CCOC(=O)C1=C(CSc2nccn2C)NC(=O)NC1c1cc(C)ccc1C (stereo not given) | 1 | 0 | -20 | -26 | 0 | 10 | . | .
